Active and inactive are the calls of the source.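 The calls were made as follows, unless noted: active = fluorescence slope higher than the sample average by over 3 SD (cut at about -0.22 in these data, passing the limit was not always enough); inactive = the rest.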
Tests used:
[1] = inhibitors of TNFa-induced NFkB p65 translocation, primary screen, imaging, HUVEC, MLSMR starter and 10KST1 sets (AID 438;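 active = inhibition above 20% together with a positive visual image hit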;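 also: compound added about 3h40 before a 20 min TNFalpha stimulation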;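 as to inhibition: signal is the nuclear over cytoplasmic p65 intensity ratio per well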); conditions: HUVEC TNFa-induced p65 nuclear translocation; cell count: measured here: nuclei count (cytotoxicity indicator), at 2.08 µM; inhibition: at 2 µM, stronger effect = higher value, 0% TNFa-plus-vehicle, 100% no-TNFa wells
[2] = inhibitors of mutant huntingtin aggregation, primary screen, imaging, exon1htt(103Q)mCFP cells, high-content imaging (AID 483;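 active = visual image review flags a hit and inhibition of aggregation exceeds 20%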;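 also: compound exposure lasted 3 days before fixation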;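 as to nuclei count: percent of the per-plate median nuclei count of sample wells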); conditions: exon1htt(103Q)mCFP cell line, aggregate imaging, at 2 µM; inhibition of aggregation: stronger effect = higher value; nuclei count: measured here: cell count, toxicity
[3] = inhibitors of E-selectin induction by TNFa, primary screen, imaging, HUVEC, immunofluorescence, MLSMR starter and 10KST1 sets (AID 487;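 active = visually confirmed hit in the image check and inhibition above 20%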;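 as to inhibition: signal is fraction of cell area covered by stained E-selectin grains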;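 as to nuclei count: 100% = median nuclei count of all wells on the same plate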); conditions: HUVEC TNFalpha-induced E-selectin immunofluorescence imaging, at 2 µM; inhibition: stronger effect = higher value; nuclei count: measured here: cell number, toxicity
[4] = DUSP6 inhibitors restoring Erk phosphorylation by chemical complementation, primary imaging in DUSP6-transfected HeLa (AID 609;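 active = compounds giving at least 50% inhibition in the cell-based MKP-3 phosphatase rescue imaging test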;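 as to inhibition: phospho-Erk level distribution per well compared with pooled transfected vehicle control wells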); conditions: HeLa MKP-3 transfected, phospho-Erk imaging KS statistic, at 10 µM, cells stimulated with TPA for 15 min
[5] = biological target: Dual specificity protein phosphatase 6 (Homo sapiens) (UniProt Q16828); experiment: as above; conditions: HeLa MKP-3 transfected, phospho-Erk imaging KS statistic; at 10 µM; stronger effect = higher value; cells stimulated with TPA for 15 min
[6] = biological target: Voltage-gated potassium channel subunit beta-2 (Rattus norvegicus) (UniProt P62483); experiment: KvBeta enzyme negative modulators, primary screen, biochemical, NADPH fluorescence (AID 622); conditions: recombinant KvBeta, 4-cyanobenzaldehyde reduction, at 10 µM, stronger effect = higher value;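 also: slope of raw intensity against log time taken from 70 to 1610 s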
[7] = biological target: Voltage-gated potassium channel subunit beta-2 (Rattus norvegicus) (UniProt P62483); experiment: KvBeta positive modulators, primary screen, biochemical, NADPH fluorescence (AID 623;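 active = NADPH fluorescence slope more negative than the mean of all samples by about 3 SD, 99.7% confidence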;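 also: fluorescence intensity change per second fitted from 20 to 320 s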); conditions: Recombinant KvBeta, NADPH fluorescence decrease slope, 10 min; at 10 µM; stronger effect = lower value
[8] = biological target: Alpha-2C adrenergic receptor (Homo sapiens) (UniProt P18825); experiment: modulators of alpha2C/GIRK thallium flux, primary screen, cell-based, HEK293 alpha2C/GIRK1/2 (AID 624;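 active = fluorescence slope after compound addition differing from the mean of all screened samples at 99.7% confidence, in either direction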;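 also: slope of fluorescence ratio to pre-addition baseline per second over 15 to 24 s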); conditions: thallium flux BTC fluorescence, at 10 µM, actives lie on both sides
[9] = inhibitors of larval lipid processing in zebrafish, primary screen, whole organism, PED6 fluorescence, gall bladder and intestine (AID 686;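 active = a full or partial loss of lipid-probe fluorescence in the fish gall bladder, intestine or both, judged by eye; inactive = no fluorescence loss, or compound toxic to the fish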;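 also: larvae 5 to 7 days old with five fish per well; signal comes from phospholipase A2 cleavage of quenched PED6 carried via bile; overnight exposure to compound and PED6 before scoring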); conditions: Zebrafish larvae PED6 lipid processing, fluorescence scoring; screened at 20 µM (by protocol)
[10] = inhibitors of Chlamydomonas gravitaxis, primary screen, whole organism, Chlamydomonas reinhardtii, WT vs cilia-less mutant, absorbance, 96-well (AID 463189;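 active = inhibition at or above 50% relative to wild type and mutant plate controls; inactive = inhibition below 50%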;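 also: 0% = wild type cc124 cells in DMSO and 100% = ciliumless bld1 mutant cells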); conditions: OD600 absorbance, 2 days, at 10 µM, stronger effect = higher value
[11] = inhibitors of Sendai virus-induced IRF3 signaling, primary screen, TLR/RLR signaling modifier project, cell-based, Sendai virus stimulus, luciferase, 10K MLSCN set (AID 602276;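 active = inhibition at or above 50% at 10 µM; inactive = inhibition below 50%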;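 also: firefly luciferase from ISG56 promoter only with Renilla not read in this screen; 0% = Sendai virus plus DMSO and 100% = medium plus DMSO without virus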); conditions: HEK293 RL24 IRF3 luciferase reporter, at 10 µM, stronger effect = higher value
[12] = inhibitors of poly I:C-induced TLR3 signaling, primary screen, cell-based, poly I:C stimulus, luciferase, 10K MLSCN set (AID 602277;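 active = inhibition of the reporter signal at or above 50%; inactive = inhibition below 50%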); conditions: HEK293-TLR3 RL24 IRF3 luciferase reporter, at 10 µM, stronger effect = higher value
[13] = biological target: Muscarinic acetylcholine receptor M4 (Homo sapiens) (UniProt P08173); experiment: compounds altering M4/GIRK thallium flux, either direction, primary screen, M4 allosteric agonist project, cell-based, HEK293 M4/GIRK, BTC-AM (AID 625;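 active = fluorescence slope after compound addition differing from the mean of all tested samples at 99.7% confidence, mostly higher but some lower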;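 also: thallium influx through GIRK channels coupled to M4 in HEK293 cells with BTC-AM dye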); conditions: at 10 µM, actives lie on both sides
[14] = measured here: cell density z-score
[15] = measured here: nuclear c-Myc green intensity z-score
[16] = measured here: nuclear pErk red intensity z-score, stronger effect = higher value

Dual specificity protein phosphatase 6 (Homo sapiens), sequence (Q16828 whole entry, looked up): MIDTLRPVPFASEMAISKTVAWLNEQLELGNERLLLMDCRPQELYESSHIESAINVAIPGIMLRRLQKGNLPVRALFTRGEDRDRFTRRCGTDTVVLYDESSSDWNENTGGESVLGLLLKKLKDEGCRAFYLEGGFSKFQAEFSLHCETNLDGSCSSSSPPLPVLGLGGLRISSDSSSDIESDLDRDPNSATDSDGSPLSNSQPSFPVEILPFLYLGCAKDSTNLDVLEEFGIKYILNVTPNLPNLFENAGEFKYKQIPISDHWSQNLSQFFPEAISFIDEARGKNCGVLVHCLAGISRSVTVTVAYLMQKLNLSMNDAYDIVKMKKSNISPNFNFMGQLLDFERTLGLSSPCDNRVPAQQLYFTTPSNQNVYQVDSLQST
Voltage-gated potassium channel subunit beta-2 (Rattus norvegicus), sequence (P62483 whole entry, looked up): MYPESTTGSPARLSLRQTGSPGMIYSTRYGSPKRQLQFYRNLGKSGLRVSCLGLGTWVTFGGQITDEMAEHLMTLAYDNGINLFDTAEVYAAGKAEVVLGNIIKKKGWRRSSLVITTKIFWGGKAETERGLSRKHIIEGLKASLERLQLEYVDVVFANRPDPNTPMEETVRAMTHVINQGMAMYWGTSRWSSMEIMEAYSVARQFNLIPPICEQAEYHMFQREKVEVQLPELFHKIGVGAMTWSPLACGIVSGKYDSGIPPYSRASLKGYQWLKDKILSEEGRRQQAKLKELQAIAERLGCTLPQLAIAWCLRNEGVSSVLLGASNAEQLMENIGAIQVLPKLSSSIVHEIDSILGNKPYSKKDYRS
Alpha-2C adrenergic receptor (Homo sapiens), sequence (P18825 whole entry, looked up): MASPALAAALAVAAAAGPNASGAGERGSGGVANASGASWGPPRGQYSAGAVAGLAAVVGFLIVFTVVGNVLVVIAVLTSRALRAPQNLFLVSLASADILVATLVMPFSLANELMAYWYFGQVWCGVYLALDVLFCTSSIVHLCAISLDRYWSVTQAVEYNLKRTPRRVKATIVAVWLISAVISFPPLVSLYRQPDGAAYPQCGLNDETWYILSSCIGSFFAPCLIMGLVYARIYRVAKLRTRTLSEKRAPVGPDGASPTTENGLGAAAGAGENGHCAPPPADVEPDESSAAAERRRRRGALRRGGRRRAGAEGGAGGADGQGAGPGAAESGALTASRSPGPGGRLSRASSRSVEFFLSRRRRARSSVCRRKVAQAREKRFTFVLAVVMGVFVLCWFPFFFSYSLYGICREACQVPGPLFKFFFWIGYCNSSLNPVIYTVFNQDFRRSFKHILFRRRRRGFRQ
Muscarinic acetylcholine receptor M4 (Homo sapiens), sequence (P08173 whole entry, looked up): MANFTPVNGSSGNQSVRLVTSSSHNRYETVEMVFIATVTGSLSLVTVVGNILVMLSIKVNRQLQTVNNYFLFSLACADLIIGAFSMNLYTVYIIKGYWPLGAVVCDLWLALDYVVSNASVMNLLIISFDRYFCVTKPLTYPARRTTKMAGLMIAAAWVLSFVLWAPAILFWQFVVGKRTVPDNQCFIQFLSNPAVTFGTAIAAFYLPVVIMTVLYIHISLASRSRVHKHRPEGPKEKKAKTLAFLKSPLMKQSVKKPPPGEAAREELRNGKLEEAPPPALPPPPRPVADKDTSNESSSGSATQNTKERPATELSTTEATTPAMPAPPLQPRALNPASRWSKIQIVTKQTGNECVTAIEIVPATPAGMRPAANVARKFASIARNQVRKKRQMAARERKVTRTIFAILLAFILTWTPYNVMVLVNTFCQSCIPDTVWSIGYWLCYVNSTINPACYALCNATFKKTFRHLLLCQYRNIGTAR

For COc1ccc(C2/C(=C(/O)c3ccc(OC(C)C)cc3)C(=O)C(=O)N2CCCN2CCOCC2)cc1 (stereo not given), the cell count [1] was 466, the inhibition [1] was 4.1% (inactive) and the inhibition of aggregation [2] was -2.7% (inactive). The nuclei count [2] was 102%, the inhibition [3] was -19.1% (inactive) and the nuclei count [3] was 134%. For the same molecule, the z-score [4, 14] was -0.477, the z-score [4, 15] was 0.263 and the z-score [4, 16] was 0.227. The inhibition [5] was -11.9% (inactive), the fluorescence slope [6] was -0.319 (inactive) and the NADPH fluorescence slope [7] was -2e-05 (inactive). The slope [8] was 0.00508 (inactive), the outcome [9] was “inactive” and the inhibition [10] was -1.04% (inactive). For the same molecule, the inhibition [11] was 9.78% (inactive) and the inhibition [12] was 13.7% (inactive).
With Cc1cc(C)nc(NC(=O)c2ccc(OC(C)C)cc2)n1 the cell count [1] was 520, the inhibition [1] was -2.7% (inactive) and the inhibition of aggregation [2] was -1.7% (inactive). The nuclei count [2] was 110%, the inhibition [3] was -53% (inactive) and the nuclei count [3] was 123%. The z-score [4, 14] was 0.524, the z-score [4, 15] was 1.41 and the z-score [4, 16] was -0.231. The inhibition [5] was 17% (inactive), the fluorescence slope [6] was -0.449 (inactive) and the NADPH fluorescence slope [7] was -4.9e-05 (inactive). For the same molecule, the slope [8] was 0.00572 (inactive), the outcome [9] was “inactive” and the inhibition [10] was -2.45% (inactive). The inhibition [11] was -1.16% (inactive) and the inhibition [12] was -12.9% (inactive).
In the case of Cc1nc(-c2coc3cc(OCC(=O)O)ccc3c2=O)cs1, the cell count [1] is reported as 642, the inhibition [1] is reported as -9% (inactive) and the inhibition of aggregation [2] is reported as 16.4% (inactive). For the same molecule, the nuclei count [2] was 100%, the inhibition [3] was -136% (inactive) and the nuclei count [3] was 114%. For the same molecule, the z-score [4, 14] was -0.205, the z-score [4, 15] was 0.979 and the z-score [4, 16] was 0.055. The inhibition [5] was 11.9% (inactive), the fluorescence slope [6] was -0.552 (inactive) and the NADPH fluorescence slope [7] was -4.6e-05 (inactive). The slope [8] was 0.00509 (inactive), the outcome [9] was “inactive” and the inhibition [10] was 29.5% (inactive). The inhibition [11] was 20.3% (inactive) and the inhibition [12] was 15.4% (inactive).
With Cc1noc(COc2ccccc2OCC(O)CNC(C)(C)C)n1 (stereo not given) the cell count [1] was 623, the inhibition [1] was -11.7% (inactive) and the inhibition of aggregation [2] was 16.2% (inactive). The nuclei count [2] was 89.4%, the inhibition [3] was -52.1% (inactive) and the nuclei count [3] was 128%. It also gave a z-score [4, 14] of -0.283, a z-score [4, 15] of 1.24 and a z-score [4, 16] of 2.27. For the same molecule, the inhibition [5] was -16.8% (inactive), the fluorescence slope [6] was -0.496 (inactive) and the NADPH fluorescence slope [7] was -2.4e-05 (inactive). The slope [8] was 0.0046 (inactive), the outcome [9] was “inactive” and the inhibition [10] was -3.71% (inactive). For the same molecule, the inhibition [11] was 16.2% (inactive) and the inhibition [12] was 99.7% (active).
With N#CC1=C(N)N(c2ccccc2)C(c2ccccc2)C1(C#N)C#N (stereo not given) the cell count [1] was 635, the inhibition [1] was -9.5% (inactive) and the inhibition of aggregation [2] was -8% (inactive). The nuclei count [2] was 97.6%, the inhibition [3] was 7.2% (inactive) and the nuclei count [3] was 132%. It also gave a z-score [4, 14] of 0.909, a z-score [4, 15] of -0.703 and a z-score [4, 16] of 1.5. The inhibition [5] was -6.59% (inactive), the fluorescence slope [6] was -0.346 (inactive) and the NADPH fluorescence slope [7] was -7.8e-07 (inactive). The fluorescence slope [13] was 0.00486 (inactive), the outcome [9] was “inactive” and the inhibition [10] was 58.7% (active). The inhibition [11] was 16.9% (inactive) and the inhibition [12] was 17.3% (inactive).
In the case of CC1(C)S[C@@H]2[C@H](NC(=O)C(C(=O)O)c3ccccc3)C(=O)N2[C@H]1C(=O)O (stereo not given in full), the cell count [1] is reported as 588, the inhibition [1] is reported as -12.5% (inactive) and the inhibition of aggregation [2] is reported as -7.6% (inactive). The nuclei count [2] was 99.1%, the inhibition [3] was -51.3% (inactive) and the nuclei count [3] was 138%. It also gave a z-score [4, 14] of 0.424, a z-score [4, 15] of 0.193 and a z-score [4, 16] of -0.471. For the same molecule, the inhibition [5] was 13.3% (inactive), the fluorescence slope [6] was -0.487 (inactive) and the NADPH fluorescence slope [7] was -2.7e-05 (inactive). The slope [8] was 0.00471 (inactive), the outcome [9] was “inactive” and the inhibition [10] was 37.9% (inactive). For the same molecule, the inhibition [11] was -4.51% (inactive) and the inhibition [12] was 13% (inactive).
For CC(=O)Oc1cccc2c1C(=O)c1c(OC(C)=O)cc(C(=O)O)cc1C2=O, the cell count [1] was 646, the inhibition [1] was 3.9% (inactive) and the inhibition of aggregation [2] was 6.8% (inactive). For the same molecule, the nuclei count [2] was 105%, the inhibition [3] was -52.7% (inactive) and the nuclei count [3] was 124%. The z-score [4, 14] was -1.09, the z-score [4, 15] was -1.04 and the z-score [4, 16] was -0.102. The inhibition [5] was -9.66% (inactive), the fluorescence slope [6] was -0.438 (inactive) and the NADPH fluorescence slope [7] was -4.5e-05 (inactive). For the same molecule, the slope [8] was 0.00622 (inactive), the outcome [9] was “inactive” and the inhibition [10] was -7.39% (inactive). The inhibition [11] was 4.71% (inactive) and the inhibition [12] was 26.5% (inactive).
In the case of Cc1ncc([N+](=O)[O-])n1CC(O)CCl (stereo not given), the cell count [1] is reported as 546, the inhibition [1] is reported as -5% (inactive) and the inhibition of aggregation [2] is reported as -12.8% (inactive). The nuclei count [2] was 100%, the inhibition [3] was -91.7% (inactive) and the nuclei count [3] was 114%. For the same molecule, the z-score [4, 14] was 0.947, the z-score [4, 15] was -1.73 and the z-score [4, 16] was -1.47. The inhibition [5] was 3.45% (inactive), the fluorescence slope [6] was -0.5 (inactive) and the NADPH fluorescence slope [7] was 2.8e-05 (inactive). For the same molecule, the slope [8] was 0.00498 (inactive), the outcome [9] was “inactive” and the inhibition [10] was -0.632% (inactive). The inhibition [11] was -0.807% (inactive) and the inhibition [12] was 16.6% (inactive).
For C[C@]12CC[C@@H]3c4ccc(O[C@@H]5O[C@H](C(=O)O)[C@@H](O)[C@H](O)[C@H]5O)cc4CC[C@H]3[C@@H]1C[C@@H](O)[C@@H]2O, the cell count [1] was 606, the inhibition [1] was -2.6% (inactive) and the inhibition of aggregation [2] was -0.5% (inactive). The nuclei count [2] was 90.1%, the inhibition [3] was -146% (inactive) and the nuclei count [3] was 127%. It also gave a z-score [4, 14] of 0.0825, a z-score [4, 15] of -0.52 and a z-score [4, 16] of -0.309. For the same molecule, the inhibition [5] was 1.48% (inactive), the fluorescence slope [6] was -0.487 (inactive) and the NADPH fluorescence slope [7] was -4.1e-05 (inactive). The slope [8] was 0.00431 (inactive), the outcome [9] was “inactive” and the inhibition [10] was -2.21% (inactive). For the same molecule, the inhibition [11] was 15% (inactive) and the inhibition [12] was 32.3% (inactive).
In the case of C[N+]12CCC(CC1)C(OC(=O)C(O)(c1ccccc1)c1ccccc1)C2 (stereo not given), the cell count [1] is reported as 609, the inhibition [1] is reported as -0.8% (inactive) and the inhibition of aggregation [2] is reported as 3.7% (inactive). The nuclei count [2] was 106%, the inhibition [3] was -71.3% (inactive) and the nuclei count [3] was 119%. It also gave a z-score [4, 14] of -0.393, a z-score [4, 15] of -0.0364 and a z-score [4, 16] of 0.334. For the same molecule, the inhibition [5] was 3.45% (inactive), the fluorescence slope [6] was -0.526 (inactive) and the NADPH fluorescence slope [7] was -2.4e-05 (inactive). The slope [8] was 0.00456 (inactive), the outcome [9] was “inactive” and the inhibition [10] was -10.3% (inactive). For the same molecule, the inhibition [11] was 6.28% (inactive) and the inhibition [12] was 21.7% (inactive).
